Shown are actives, neighbours in structure and some others; about 0.56% of the full set was active somewhere.
GALK inh: blocks human galactokinase activity; 270,000 tested, 0.007% active; P51570; AID 1868; Purified GALK, Kinase-Glo residual ATP luminescence; Potency, µM (titrated, usually from 57.5 µM), for the others: at the top dose activity change, negative = inhibition, most hits filed as inhibitors; further: potency means the concentration at half of the fitted maximal effect; on the % scale 0 is the no-effect control and ±100 the full control effect
Target sequence (P51570 whole entry, looked up): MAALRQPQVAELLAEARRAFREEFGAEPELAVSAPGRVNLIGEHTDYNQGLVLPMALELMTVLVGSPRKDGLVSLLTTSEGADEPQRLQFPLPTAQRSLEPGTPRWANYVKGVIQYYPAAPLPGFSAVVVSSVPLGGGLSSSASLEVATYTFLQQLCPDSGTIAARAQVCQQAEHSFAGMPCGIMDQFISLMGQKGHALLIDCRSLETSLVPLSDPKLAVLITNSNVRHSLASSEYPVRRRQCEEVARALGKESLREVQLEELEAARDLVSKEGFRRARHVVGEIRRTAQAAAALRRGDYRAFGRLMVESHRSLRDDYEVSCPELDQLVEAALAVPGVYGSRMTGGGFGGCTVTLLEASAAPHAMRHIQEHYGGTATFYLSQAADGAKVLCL
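Luminescence from leftover ATP (Ultra-Glo luciferase/luciferin) served as read-out after a 1 h room-temperature reaction of 5 nM GALK with 35 uM ATP and 100 uM galactose.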
Tb PFK inh-1: inhibitors of T. brucei phosphofructokinase. T. brucei PFK, ADP-Glo luminescence. Potency, µM (highest dose often 57.5 µM), for inactives: top-dose activity, negative = inhibition, actives largely listed as inhibitors. 330,000 tested, 0.17% active. O15648. AID 485367;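 further: potency means the concentration at half of the fitted maximal effect; 0% = uninhibited 1x PFK enzyme wells and -100% = no-enzyme wells; nearly all actives have a fitted effect of over 60% in size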
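1.25 nM PFK with 0.5 mM F6P and 0.1 mM ATP in 0.1 M TEA pH 8.0, 5 mM MgCl2, incubated 45 min at room temperature; ADP measured by ADP-Glo luminescence; compounds titrated up to 57 uM.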
KinaseGlo FLuc: blocks Kinase-Glo luciferase, a counter-screen artifact; Q27757; Kinase-Glo luciferase, ATP luminescence, 8 min; Potency, µM (highest dose often 38.3 µM), for the others: top-dose activity change, negative = inhibition, hits mostly inhibitors; 200,000 tested, 0.28% active; further: potency means the concentration at half of the fitted maximal effect; on the % scale 0 is the no-effect control and ±100 the full control effect; nearly all actives have a fitted effect of over 60% in size
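Luminescence was the read-out, taken after 8-minute incubation at ambient temperature. Luciferase turned over luciferin with 10 uM ATP in imidazole pH 7.2 buffer containing KCl, MgCl2, Tween 20 and BSA.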
CBFb-RUNX1 inh: CBF-beta/RUNX1 interaction disruption; AlphaScreen CBFb-His/RUNX1-biotin binding, biochemical; Potency, µM (doses to about 59.8 µM), without a hit: top-dose activity, negative = inhibition, usual class: inhibitors; 230,000 tested, under 10 active; further: % of control where 0% means no effect
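CBFb-His/RUNX1-biotin, 30 nM each, preincubated 20 min RT; compound 15 min RT; Ni + streptavidin beads 50 ng each, 90 min RT; AlphaScreen read.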
PKM2 act: increases activity of human pyruvate kinase M2; P14618; purified PKM2, Kinase-Glo ATP luminescence, activation; response scale: 0% is enzyme alone, no compound; Potency, µM (doses to about 57.5 µM), for the others: at the top dose activation, hits mostly activators; 260,000 tested, 0.34% active; AID 1631; further: potency means the concentration at half of the fitted maximal effect; on the % scale 0 is the no-effect control and ±100 the full control effect; nearly all actives have a fitted effect of over 55% in size
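hPK-M2, >95% pure; 0.1 mM ADP / 0.5 mM PEP final; imidazole pH7.2 buffer w/ 7 mM MgCl2, 50 mM KCl; 1 h RT; Kinase-Glo lum. Intermediate enzyme activity for dual inhibitor/activator qHTS.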
TbPFK ATP: Tb phosphofructokinase inhibition, orthogonal luminescence. Potency, µM (titrated, usually from 57.5 µM), without a hit: top-dose inhibition. Tb PFK enzyme, ATP depletion, Kinase-Glo Plus luminescence. AID 504636. 1,100 tested, 47% active. shares compounds with Tb PFK inh-1; calls by dose curve; further: potency means the concentration at half of the fitted maximal effect; nearly all actives have a fitted effect of over 60% in size
Tb PFK inh-2: T. brucei PFK enzyme inhibition, hit validation; shares compounds with Tb PFK inh-1; purified T. brucei PFK, ADP-Glo luminescence, 45 min; Potency, µM (titrated, usually from 57.5 µM), without a hit: at the top dose activity change, negative = inhibition, actives largely listed as inhibitors; 1,100 tested, 41% active; AID 504637;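 further: potency means the concentration at half of the fitted maximal effect; plate controls were full PFK enzyme control for no effect and no enzyme control for full effect; nearly all actives have a fitted effect of over 60% in size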
Numbers without * were called inactive; ? = inconclusive; nt = not tested or not shown; [ ] = dose if it differs, or a comment. Unless noted, the call rests on the fitted dose curve; in most records, active means well fitted curve in the direction sought with a large enough effect; inconclusive means small, poorly fitted or top-dose-only effect, or another doubt; inactive means no such curve, though single readings can be large; an effect the other way counts as inactive or inconclusive.

SMILES	GALK inh	Tb PFK inh-1	KinaseGlo FLuc	CBFb-RUNX1 inh	PKM2 act	TbPFK ATP	Tb PFK inh-2
CCC(C=C[C@@H]1OC(=O)C=C[C@H]1C)=C[C@H](C)CC=CC(C)=C[C@@H](C)C(=O)[C@@H](C)[C@H](O)[C@@H](C)CC(C)=CC(=O)O	nt	nt	-1%[39.9 µM]	?	nt	nt	nt
CN1C[C@H](C(=O)N[C@@]2(C)O[C@@]3(O)[C@H]4CCCN4C(=O)[C@@H](Cc4ccccc4)N3C2=O)C=C2c3cccc4[nH]cc(c34)C[C@@H]21	nt	nt	-8%[7.66 µM]	nt	nt	nt	nt
CN(C)c1ccc(NC(=O)c2ccc(Cn3cc([N+](=O)[O-])cn3)cc2)cc1	-1%	24µM*	-1%	-29%	-2%	12µM*	27µM*
OCCOc1ccccc1	nt	-1%	nt	5%[21.7 µM]	nt	nt	nt
O=C(COc1ccc(Cl)cc1)N(c1ccccc1Cl)C1CN2CCC1CC2 (stereo unspecified)	-2%	4%	nt	4%	12%	nt	nt
CCC(=O)Nc1ccccc1	nt	4%	nt	nt	1%	nt	nt
O=C(CSc1n[nH]c(=O)n1C1CC1)Nc1ccc(F)c(Cl)c1	nt	?	nt	nt	nt	?	?
COc1cc2cc(c1Cl)N(C)C(=O)C[C@H](OC(=O)C(C)C)[C@]1(C)O[C@@H]1[C@@H](C)[C@H]1C[C@](O)(NC(=O)O1)[C@@H](OC)/C=C\C=C(\C)C2	nt	nt	0%[7.66 µM]	nt	nt	nt	nt
CCN(CC)c1ccc(SS(=O)(=O)O)cc1	-3%	19µM*	1%	-30%	-7%	11µM*	12µM*
CC[C@@H]1CN2CCc3cc(OC)c(OC)cc3[C@@H]2C[C@@H]1C[C@H]1NCCc2cc(OC)c(OC)cc21	nt	nt	-1%	13%[21.7 µM]	nt	nt	nt
CCn1c(C)c(CS(=O)(=O)c2ccccc2)[nH]c1=O	0%	?	-2%	13%	10%	-24%	?
CCOC(=O)N1CCC(NC(=O)CCC(=O)N2CCOc3ccc(Cl)cc32)CC1	4%	?	3%	16%	-5%	?	-21%
C=C(C)C(=O)Nc1cccc(C2=NOC3(C2)C[C@@H](C(N)=O)N(C(=O)C(=C)C)C3)c1 (stereo partly specified)	0%	?	nt	nt	-2%	2.7µM*	1.7µM*
Cc1nc2ccc(NC3=NCCCCC3)cc2s1	1%	11µM*	2%	6%	-7%	8.5µM*	6.7µM*
CCCC(C)c1nnc(NC(=O)c2cc(C(=O)OC)cc([N+](=O)[O-])c2)s1 (stereo unspecified)	-3%	24µM*	-6%	-5%	0%	6.7µM*	15µM*
CCOC(=O)N(C)C(=O)CSP(=S)(OCC)OCC	nt	nt	nt	2%	nt	nt	nt
O=C1C=C2C=CC3C[C@@]2(O1)C1CCCCN31 (stereo partly specified)	nt	nt	-2%	-6%	nt	nt	nt
O=C(CCC(=O)N1CCN(c2cccc(Cl)c2)CC1)N1CCN(c2ccccc2)CC1	5%	?	nt	nt	1%[11.5 µM]	?	?
Clc1cccc(CNCCc2c[nH]c3ccccc23)c1	-1%	-27%	nt	nt	nt	nt	nt
CC(=O)OCC1=C[C@H]2[C@@H]3C(C)(C)[C@]3(OC(=O)Cc3ccccc3)C[C@@H](C)[C@]2(O)[C@@H]2C=C(C)C(=O)[C@@]2(O)C1	nt	nt	nt	11%	nt	nt	nt
O=C(C(Cc1ccccc1)NS(=O)(=O)c1cccc2nsnc12)N1CCC2(CC1)OCCO2 (stereo unspecified)	0%	-2%	-1%	2%	7%	nt	nt
CC(C)CN1C(=S)SC(C)(C)C1n1oc(=O)n(-c2ccc(Cl)cc2)c1=O (stereo unspecified)	-2%	27µM*	0%	27%	-16%	3%	-4%
COc1ccc(OC)c2c1C(=O)C(Cl)=C(Cl)C2=O	0%	1.2µM*	nt	0%	-4%	0.34µM*	0.67µM*
Nc1nc(N2CCN(c3cccc(Cl)c3)CC2)n[nH]1	2%	27µM*	0%	13%	-1%	?	-25%
C=C(C)c1ccccc1 (tested in a mixture with another compound)	nt	nt	-2%[7.66 µM]	nt	nt	nt	nt
SMILES	GALK inh	Tb PFK inh-1	KinaseGlo FLuc	CBFb-RUNX1 inh	PKM2 act	TbPFK ATP	Tb PFK inh-2
CCN(CC)C(=O)c1ccc(NC(=O)c2cccc(C(F)(F)F)c2)cc1	-2%	0%	0%	10%	-1%	nt	nt
Cc1cc(NS(=O)(=O)c2ccc(NC(=O)COc3ccc(Br)cc3)cc2)nc(C)n1	-3%	?	nt	nt	nt	8.5µM*	24µM*
Cc1ccc(S(=O)(=O)Oc2ccccc2C=C2C(=O)N(C)C(=O)N(C)C2=O)cc1	7%	10%	nt	nt	1%	nt	nt
ClC(Cl)(Cl)C(Cl)(Cl)Cl	nt	nt	nt	2%[21.7 µM]	nt	nt	nt
Cc1ccc(C(=O)NNC(=O)CNc2cccc(Cl)c2)cc1	0%	19µM*	1%	0%	1%	12µM*	24µM*
Nc1ccc(O)c2c1C(=O)c1ccccc1C2=O	nt	?	13µM*	0%	0%	11%	-24%
O=C(NC(=O)c1c(F)cccc1F)Nc1ccc(Cl)cc1	nt	nt	-2%	nt	nt	nt	nt
O=C(N/N=C/c1ccc2c(c1)OCO2)C1COc2ccccc2O1 (stereo unspecified)	-4%	?	-1%	0%	-2%	19µM*	21µM*
CCC(=O)Nc1ccc(N2CCN(CC)CC2)c(Cl)c1	-2%	-1%	-3%	3%	3%	nt	nt
O=[N+]([O-])c1ccccc1O	nt	nt	nt	4%[21.7 µM]	nt	nt	nt
CCC1(CCSC(=N)N)C(=O)NC(=O)NC1=O	nt	nt	-6%[7.66 µM]	nt	nt	nt	nt
COc1ccc(CN2C(=O)c3cccnc3C2O)cc1 (stereo unspecified)	-8%	27µM*	-2%	0%	0%	?	?
COc1ccc(OC)c(/C=N/NC(=O)CCc2ccc(O)c(O)c2)c1	1%	1.7µM*	4%	4%	19%	?	-29%
O=C(/C=C/c1ccc(OCCCF)cc1)NCc1cccc(Cl)c1	-4%	?	-2%	2%	1%	?	?
ClCCCCl	nt	nt	nt	3%[21.7 µM]	nt	nt	nt
O=C(N/N=C/C=C/c1ccc([N+](=O)[O-])cc1)C1COc2ccccc2O1 (stereo unspecified)	-3%	12µM*	-2%	1%	-10%	13µM*	24µM*
CN(C)C(CSC(N)=O)CSC(N)=O	nt	nt	nt	4%	nt	nt	nt
COc1ccc(C[C@@H](N)c2ccc(OC)cc2)cc1	nt	nt	-4%[7.66 µM]	nt	nt	nt	nt
CCCCC(=O)Cl	nt	nt	nt	-1%[21.7 µM]	nt	nt	nt
CN1C(=S)SC(N(O)C(=O)Nc2ccc(Cl)c(Cl)c2)C1(C)C (stereo unspecified)	nt	?	7%	-2%	-5%	?	?
CN1CCN(c2ccc([N+](=O)[O-])c(Sc3ccccn3)c2)CC1	-1%	0%	nt	-8%	3%	nt	nt
COC(=O)Nc1nc2ccccc2[nH]1	nt	nt	nt	2%[21.7 µM]	nt	nt	nt
CCCCCOC(=O)c1ccccc1C(=O)OCCCCC	nt	nt	nt	29%[21.7 µM]	nt	nt	nt
